{"source": "PubChem BioAssay (NCI)", "note": "Compounds without any hit were thinned out: in the full panel of roughly 83,000, 20% have a hit.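 Negative percent growth values reflect cell death: -40 means 40% of the cells present at the start died, and -100 means all died.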 The source made the active and inactive calls. Rule for the calls: active = growth percent below 10; inactive = the rest.", "data": [{"system": "RXF 393 renal", "experiment": "NCI-60 one-dose screen, 48 h (100 = growth as untreated, 0 = no growth, -100 = all killed)", "conditions": "10 µM unless noted", "values": [{"molecule": "COc1cc(-c2nc(SCCC(C)C)nc(Nc3ccccc3)c2C#N)cc(OC)c1OC", "growth": "114% (inactive)"}, {"molecule": "O=C(N/N=C\\c1cc(Cl)ccc1O)N/N=C/c1cc(Cl)ccc1O", "growth": "85% (inactive)"}, {"molecule": "Cc1ccc(S(=O)(=O)Oc2ccc([N+](=O)[O-])cc2[N+](=O)[O-])cc1", "growth": "111% (inactive)"}, {"molecule": "COCCCNc1nc(NC(=O)c2cc(OC)cc(OC)c2)cc(-c2cccnc2)n1", "growth": "97.7% (inactive)"}, {"molecule": "CC1(C)CC[C@]2(C(=O)O)CC[C@]3(C)C(=CC[C@@H]4[C@@]5(C)C/C(=C/c6ccco6)C(=O)C(C)(C)[C@@H]5CC[C@]43C)[C@@H]2C1", "growth": "-68.5% [100 µM] (active)"}, {"molecule": "O=C(N=c1n(-c2ccccc2)nc2n1CCN2C1=NCCN1)c1ccc(Cl)cc1", "growth": "61.9% (inactive)"}]}, {"system": "SF-268 CNS", "experiment": "NCI-60 one-dose screen, 48 h (100 = growth as untreated, 0 = no growth, -100 = all killed)", "conditions": "10 µM unless noted", "values": [{"molecule": "CC1=CCc2ccccc21", "growth": "110% (inactive)"}, {"molecule": "O=C1Nc2ccccc2/C1=C/C(=O)c1ccc(N2CCCCC2)cc1", "growth": "71.7% (inactive)"}, {"molecule": "COc1ccc2nc3c(cc2c1)C(=O)CC(c1ccccc1)C3", "note": "(centres undefined)", "growth": "53.9% (inactive)"}, {"molecule": "Oc1ccc(N=Nc2nccs2)c(O)c1", "growth": "51.5% (inactive)"}, {"molecule": "Cc1cc(-c2ccc(N=Nc3c(S(=O)(=O)O)cc4cc(S(=O)(=O)O)cc(N)c4c3O)c(C)c2)ccc1N=Nc1cc(S(=O)(=O)O)c2ccccc2c1O", "growth": "95.6% (inactive)"}, {"molecule": "C#CCNC(=O)CC[C@]1(C)[C@H]2CC[C@@H]3[C@@H]([C@@](C)(O)CCC=C(C)C)CC[C@@]3(C)[C@]2(C)CC[C@H]1C(=C)C", "growth": "-28.8% [100 µM] (active)"}, {"molecule": "CC(=O)Nc1ccc2nc3ccc(NC(C)=O)cc3[n+](-c3ccccc3)c2c1", "growth": "97.5% (inactive)"}, {"molecule": "CCN(CC)CCCCCCNc1cccc2cc(Br)cnc12", "growth": "74.9% (inactive)"}, {"molecule": "COc1ccc(NC(=S)NNc2ccc(-c3ccc(OC)c(OC)c3)nn2)cc1", "growth": "92.9% (inactive)"}, {"molecule": "O=[N+]([O-])c1cc([N+](=O)[O-])c(NN=C(c2ccc(O)cc2)c2ccc(O)cc2)cc1Cl", "growth": "-91.8% (active)"}, {"molecule": "CC(C)C1=NOC(=O)C1=Cc1cn(-c2ccccc2)nc1-c1cccc([N+](=O)[O-])c1", "growth": "94.1% (inactive)"}, {"molecule": "C=C(C)[C@@H]1CC[C@]2(C(=O)NCCNCCNCCN)CC[C@]3(C)[C@H](CC[C@@H]4[C@@]5(C)CC[C@H](O)C(C)(C)[C@@H]5CC[C@]43C)[C@@H]12", "growth": "-31% [100 µM] (active)"}, {"molecule": "O=C1COCCN1c1ccc(Nc2nc(Cl)nc(N3CCOCC3)n2)cc1", "growth": "99.4% (inactive)"}, {"molecule": "Cn1cc(-c2noc(-c3cn(C)c4ncc(F)cc34)n2)c2cc(Br)ccc21", "growth": "76.1% (inactive)"}, {"molecule": "CC1(C)NCCC[C@]2(C)[C@H]3C=CC4=C5C[C@](C)(CO)CC[C@]5(C)CC[C@@]4(C)[C@]3(C)CC[C@@H]12", "growth": "-69.9% [100 µM] (active)"}, {"molecule": "CCCC(NC(=O)OCc1ccccc1)C(=O)O", "note": "(centres undefined)", "growth": "104% (inactive)"}, {"molecule": "CC(C)C1=NOC(=O)C1=Cc1cn(-c2ccccc2)nc1-c1ccc(Cl)cc1", "growth": "99.3% (inactive)"}, {"molecule": "COc1cc(OC)cc(C(=O)Nc2cc(-c3cccnc3)nc(NCCCN3CCOCC3)n2)c1", "growth": "94.1% (inactive)"}, {"molecule": "Brc1ccc2c(c1)CN(C1CCCCC1)CO2", "growth": "96.4% (inactive)"}, {"molecule": "CC/C=C(\\C)C(CCC)(CN=O)C(=O)OCC", "note": "(centres undefined)", "growth": "105% (inactive)"}, {"molecule": "O=C(Nc1ccc(F)cc1)c1ccccc1", "growth": "105% (inactive)"}, {"molecule": "O=C(O)c1cccc(CN2CCN(c3cc4c(cc3F)c(=O)c(C(=O)O)cn4C3CC3)CC2)c1O", "growth": "105% (inactive)"}, {"molecule": "COC(=O)c1c(C)[nH]c(/C=C2\\N=C(c3ccc[nH]3)C=C2OC)c1C", "growth": "18.3% (inactive)"}, {"molecule": "C=CCCC1(C)NC(=O)NC1=O", "note": "(centres undefined)", "growth": "98% (inactive)"}, {"molecule": "O=[N+]([O-])c1cccc(N=NNc2cccc([N+](=O)[O-])c2)c1", "growth": "93.5% (inactive)"}, {"molecule": "Cc1ccc(N)c(O)c1", "growth": "103% (inactive)"}, {"molecule": "CCN(CC)c1ccc2cc(NC(=O)OCCNC(=O)CCNC(=O)[C@H](CC(C)C)NC(=O)C(C)(C)NC(=O)C(C)(C)NC(=O)[C@H](CC(C)C)NC(=O)CCNC(=O)C(C)(C)NC(=O)[C@H](CC(C)C)NC(=O)CCNC(=O)[C@@](C)(CC)NC(=O)[C@H](C)NC(=O)CCNC(=O)C(C)(C)NC(=O)[C@H](C)NC(=O)[C@@H]3CCCN3C(=O)[C@@](C)(CC)NC(=O)[C@H](Cc3ccccc3)NC(=O)C3CCCN3C(=O)C(C)(C)NC(=O)C3CCCN3C(=O)C(C)(C)NC(C)=O)c(=O)oc2c1", "note": "(some centres undefined)", "growth": "-94.6% (active)"}, {"molecule": "COC(=O)[C@]12CCC(C)(C)C[C@H]1C1=CC[C@@H]3[C@@]4(C)C/C(=C/c5cccnc5)C(=O)C(C)(C)[C@@H]4CC[C@@]3(C)[C@]1(C)CC2", "growth": "-5.3% [100 µM] (active)"}, {"molecule": "CC(C)[C@H]1COC(=O)N1[C@@H]1C(=O)N([C@@H](CCC(=O)N2CCN(C3CCCC3)CC2)C(=O)N[C@@H]2CCCc3ccccc32)[C@@H]1/C=C/c1cccc(Cl)c1", "growth": "28.5% (inactive)"}, {"molecule": "CCN=Cc1c(O)c(O)c(C(C)C)c2cc(C)c(-c3c(C)cc4c(C(C)C)c(O)c(O)c(C=NCC)c4c3O)c(O)c12", "growth": "44.7% (inactive)"}, {"molecule": "O=c1cc(-c2ccccc2)oc2c(O)c(O)ccc12", "growth": "67.6% (inactive)"}, {"molecule": "COc1ccc(C2NC(=O)C(C#N)c3c2sc2c(F)cccc32)cc1", "note": "(centres undefined)", "growth": "62% (inactive)"}, {"molecule": "COc1cc(-c2nc(SCCC(C)C)nc(Nc3ccccc3)c2C#N)cc(OC)c1OC", "growth": "95.9% (inactive)"}, {"molecule": "O=C(N/N=C\\c1cc(Cl)ccc1O)N/N=C/c1cc(Cl)ccc1O", "growth": "57.9% (inactive)"}, {"molecule": "Cc1ccc(S(=O)(=O)Oc2ccc([N+](=O)[O-])cc2[N+](=O)[O-])cc1", "growth": "96.5% (inactive)"}, {"molecule": "COCCCNc1nc(NC(=O)c2cc(OC)cc(OC)c2)cc(-c2cccnc2)n1", "growth": "100% (inactive)"}, {"molecule": "CC1(C)CC[C@]2(C(=O)O)CC[C@]3(C)C(=CC[C@@H]4[C@@]5(C)C/C(=C/c6ccco6)C(=O)C(C)(C)[C@@H]5CC[C@]43C)[C@@H]2C1", "growth": "-27.2% [100 µM] (active)"}, {"molecule": "O=C(N=c1n(-c2ccccc2)nc2n1CCN2C1=NCCN1)c1ccc(Cl)cc1", "growth": "83.8% (inactive)"}]}]}
